Measured values taken from PubChem BioAssay (Tox21).
“And” between values parts separate entries of the source, which are not always exact repeats. Equal values may be shown once. Results filed as inconclusive are left out. A call without a number means that no potency is given here. The source made the active and inactive calls. Calls come from the whole dose curve.

Experiment: qHTS assay for small molecules that induce genotoxicity in human embryonic kidney cells expressing luciferase-tagged ATAD5 - cell viability (AID 651634); note: nearly all actives have a fitted effect of over 25% in size
Conditions: HEK293T ATAD5-luc cells viability, CellTiter-Fluor, 15.5 h; series mostly up to 83.3 µM; activity, negative = cytotoxicity: at the top concentration
Text: National Center for Advancing Translational Sciences [NCATS]
NIH Chemical Genomics Center [NCGC]
U.S. Environmental Protection Agency [EPA]
National Institutes of Environmental Health Sciences [NIEHS]
National Toxicology Program [NTP]
U.S. Food and Drug Administration [FDA]
Enhanced Level of Genome Instability Gene 1 (ELG1; human ATAD5) protein levels increase in response to various types of DNA damage. Using a luciferase reporter-gene tagged with ElG1, a cell-based assay [developed by Kyungjae Myung, NHGRI, NIH] was used to measure the induction of ATAD5 in human embryonic kidney cells (HEK293T). So, increase in luciferase activity can be used to identify the compounds that cause genetic stress. In addition to genotoxicity, these cells were also used to test for cytotoxicity by measuring the protease activity within live cells.
Tox21 Assay Protocol Summary:
For cytotoxicity screening, 2,000 cells in 5 uL/well were dispensed into white, solid-bottom 1536-well plates using a Multidrop Combi (Thermo Scientific) dispenser. Following transfer of 23 nL compound or DMSO vehicle by a pin tool, the plates were incubated 15.5 hr at 37C and 5% CO2. 1 ul CellTiter-Fluor reagent (Promega, Madison, WI) was then added to each plate and following 30 min incubation at 37C, fluorescence intensity was quantified on a ViewLux CCD-based plate reader.
Potency is the fitted concentration of half-maximal effect.

SMILES	Potency	activity, negative = cytotoxicity
Cc1c(OCC(F)(F)F)ccnc1CS(=O)c1nc2ccccc2[nH]1 (stereo not given)	inactive	–
Nc1ncn([C@@H]2O[C@H](CO)[C@@H](O)[C@H]2O)c(=O)n1	750 nM (active) and 1.37 µM (active)	–
OC[C@H]1O[C@@H]2O[C@H]3[C@H](O)[C@@H](O)[C@@H](O[C@H]4[C@H](O)[C@@H](O)[C@@H](O[C@H]5[C@H](O)[C@@H](O)[C@@H](O[C@H]6[C@H](O)[C@@H](O)[C@@H](O[C@H]7[C@H](O)[C@@H](O)[C@@H](O[C@H]8[C@H](O)[C@@H](O)[C@@H](O[C@H]1[C@H](O)[C@H]2O)O[C@@H]8CO)O[C@@H]7CO)O[C@@H]6CO)O[C@@H]5CO)O[C@@H]4CO)O[C@@H]3CO	inactive	–
COC(=O)Nc1nc2ccc(S(=O)c3ccccc3)cc2[nH]1 (stereo not given)	–	-13.9% (inactive)
C#C[C@]1(O)CC[C@H]2[C@@H]3CCC4=Cc5oncc5C[C@]4(C)[C@H]3CC[C@@]21C	inactive	–
Cc1ccc2c(n1)Oc1ccc(C(C)C(=O)OCC(=O)N(C)C)cc1C2 (stereo not given)	inactive	–
c1ccc2c(c1)c1cccc3ccc4cccc2c4c31	–	20.2% (inactive)
CCCCCCCCCCCO	inactive	–
CC(=O)C1(C)CC2=C(CCCC2(C)C)CC1C (stereo not given)	–	-7.16% (inactive)
c1ccc2sc(SSN3CCOCC3)nc2c1	–	-16.9% (inactive)
CC1=CCC(C(C)(C)O)CC1 (stereo not given)	inactive	–
COC(=O)CCC(=O)OC	inactive	–
NC=O	inactive	–
O=C(O)c1ccccc1Nc1cccc(C(F)(F)F)c1	inactive	–
Cc1cc2nc3c(=O)[nH]c(=O)nc-3n(C[C@H](O)[C@H](O)[C@H](O)CO)c2cc1C	inactive	–
Clc1nc(Cl)c(Cl)c(Cl)c1Cl	inactive	–
CC(=O)c1ccccn1	inactive	–
O=S(=O)(O)c1ccc(O)cc1	inactive	–
CCCCCCCCCC(=O)OC	inactive	–
CC(=O)O[C@]1(C(C)=O)CC[C@H]2[C@@H]3C=C(Cl)C4=CC(=O)[C@@H]5C[C@@H]5[C@]4(C)[C@H]3CC[C@@]21C	inactive	–

SMILES	Potency	activity, negative = cytotoxicity
Cc1c(C(N)=O)cc([N+](=O)[O-])cc1[N+](=O)[O-]	inactive	–
Cc1cccc([N+](=O)[O-])c1C	inactive	–
Cc1cccc(C(=O)O)c1	inactive	–
O=C(c1ccccc1)c1ccccc1O	inactive	–
CC(C)OC(=O)C(C)(C)Oc1ccc(C(=O)c2ccc(Cl)cc2)cc1	inactive	–
Cc1[nH]c(=O)c(C#N)cc1-c1ccncc1	inactive	–
O=C1OC2(c3cc(Br)c(O)c(Br)c3Oc3c2cc(Br)c(O)c3Br)c2c(Cl)c(Cl)c(Cl)c(Cl)c21	9.7 µM (active) and 37.1 µM (active)	–
O=P(O)(O)O	inactive	–
C#C[C@]1(O)CC[C@H]2[C@@H]3CCc4cc(OC)ccc4[C@H]3CC[C@@]21C	inactive	–
CCC(C)c1ccccc1O (stereo not given)	inactive	–
CCCC(=O)O	inactive	–
CCCCc1oc2ccccc2c1C(=O)c1cc(I)c(OCCN(CC)CC)c(I)c1	inactive	–
OC(CCl)CCl	inactive	–
CCCc1c(OCCCCc2nn[nH]n2)ccc(C(C)=O)c1O	inactive	–
CC(=O)Oc1ccccc1C(=O)Nc1ncc([N+](=O)[O-])s1	18.8 µM (active) and 22.1 µM (active)	–
C/C=C/C(=O)O	inactive	–
O=[N+]([O-])c1ccc2c(c1)Cc1ccccc1-2	inactive	–
Brc1cc(Oc2cc(Br)c(Br)c(Br)c2Br)c(Br)c(Br)c1Br	inactive	–
CCCCC(CC)COC(=O)c1ccc(N(C)C)cc1 (stereo not given)	inactive	–
OCCO	inactive	–
